# Source: PubChem BioAssay (National Center for Advancing Translational Sciences (NCATS))
# TDP1 cell CPT = growth inhibition of DT40 Tdp1-/-;hTDP1 cells with camptothecin (screen for TDP1 inhibitors); chicken DT40 Tdp1-/-;hTDP1 cells + 20 nM CPT, ATP luminescence, 48 h; Potency, µM (series often up to 46.2 µM), without a hit: top-dose activity change, negative = growth inhibition, usual class: inhibitors; 420,000 tested, 12% active; AID 686979; also: potency is read from the fitted curve at half-maximal effect; nearly all actives have a fitted effect of over 55% in size
#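 Chicken DT40 Tdp1-/- cells complemented with human TDP1, 400 cells/well, exposed to compounds plus 20 nM camptothecin for at least 48 h at 37 C; viability read as ATP content by CellTiter-Glo luminescence.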
# IL1B secr inh = blocks inflammasome-driven IL-1 beta release; THP-1 LPS/ATP IL-1B secretion, AlphaLISA, 16 h; hits give low values; activity change, % at 57.5 µM; 360,000 tested, 4.7% active; AID 743279; in the data active = activity change below about -50%; inconclusive = mostly about -30% to -49%
#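 THP-1 cells pretreated 1 hr with compounds (up to 57.5 uM final), then stimulated with LPS (250 ng/mL final) plus ATP (1.25 mM final); secreted IL-1B measured by AlphaLISA after 16 hr, decreased signal indicating inhibition.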
# TDP1 cell noCPT = qHTS for Inhibitors of human tyrosyl-DNA phosphodiesterase 1 (TDP1): qHTS in cells in absence of CPT; AID 686978, 2013; DT40 Tdp1-/- hTDP1 cells, no CPT, ATP luminescence, 48 h; 420,000 tested, 15% active; Potency, µM (doses to about 46.2 µM), for the others: at the top dose activity change, negative = growth inhibition, actives largely listed as inhibitors; also: potency is read from the fitted curve at half-maximal effect; nearly all actives have a fitted effect of over 55% in size
#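 Growth kinetics read by CellTiter-Glo luminescence after ≥48 hr at 37 °C. Cells: DT40 Tdp1-/- stably carrying human TDP1, 400 per well, compound exposure in the absence of CPT (DMSO vehicle).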
# HT1080 IDH1KD tx = toxicity to HT-1080 IDH1 knockdown cells (counter line); AID 686971; Potency, µM (series often up to 46.1 µM), for the others: at the top dose activity, negative = toxicity, hits mostly cytotoxic; HT-1080 IDH1 knockdown viability, ATP luminescence, 48 h; 360,000 tested, 2% active;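 also: potency is read from the fitted curve at half-maximal effect; 0% = DMSO wells and -100% = cell-free medium wells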
#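 Assay cells: HT-1080 with IDH1 knockdown, 750 per well, RPMI/5% FBS. Exposure: 48 h at 37 °C following 2 h pre-incubation. Read: CellTiter-Glo luminescence; fitted concentration-response, curve class assigned.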
# HT1080NT lethal = kills 2HG-producing HT-1080-NT fibrosarcoma cells; HT-1080-NT fibrosarcoma viability, CellTiter-Glo ATP luminescence, 48 h; Potency, µM (series often up to 46.1 µM), without a hit: top-dose activity, negative = less viability, most hits filed as cytotoxic; 360,000 tested, 1.6% active;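 also: NT is the 2HG producing partner of a matched IDH1 knockdown line; potency is read from the fitted curve at half-maximal effect; 0% = DMSO-treated cells and -100% = media-only wells without cells; nearly all actives have a fitted effect of over 55% in size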
#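 Viability by CellTiter-Glo luminescence after 48 h compound exposure at 37C of HT-1080-NT cells (750/well, RPMI, 5% FBS). % activity scaled between DMSO wells and medium-only wells, then curve-fitted and categorized by curve class.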
# Active calls of the source: *; ? = inconclusive; · = no result shown; ! = a repeat was not active; [ ] = remark or other dose. Shown are actives, neighbours in structure and some others; about 19% of the full set was active somewhere. Unless noted, calls follow the shape of the dose curve; as a rule, active = well fitted curve in the direction sought with a large enough effect; inconclusive = small, poorly fitted or top-dose-only effect, or another doubt; inactive = no such curve, though single readings can be large; an effect the other way counts as inactive or inconclusive. Unless noted, % is scaled to controls: 0 for no effect and ±100 for the full control effect.
SMILES,TDP1 cell CPT,IL1B secr inh,TDP1 cell noCPT,HT1080 IDH1KD tx,HT1080NT lethal
CCOc1ccccc1OCC(=O)Nc1cc(S(=O)(=O)N2CCCCC2)ccc1N1CCN(CC)CC1,23µM*,-27,16µM*,-2%,-3%
CC1(C)C(=O)Nc2ccccc2N1C(=O)COC(=O)c1cccc(O)c1,?,-22,?,6%,3%
CCCCCCCCCCCCCC(=O)N[C@@H](C)[C@H](O)c1ccccc1,0%[4.12 µM],·,-23%[4.12 µM],·,·
Cn1c(=O)c2c(-c3ccccc3)n(-n3cnnc3)cc2n(C)c1=O,26µM*,-17,?,-27%,-19%
COCn1cnc(-c2ccccc2)c1-c1ccccc1,-25%,-13,?,0%,2%
CCCCCN1C(C(=O)c2ccccc2)=C(NC(=O)c2ccc(C)cc2)c2ccccc2S1(=O)=O,18µM*,·,16µM*,·,·
CC(=O)OC1CCC2(C)C3CCC4(C)C(CC5CCCCC54C(C)=O)C3CC(=O)[C@@]2(O)C1 (some centres undefined),1%,·,?,·,·
CCC(Oc1ccccc1)C(=O)Nc1cc(C)on1 (centres undefined),-22%,14,-9%,-5%,11%
O=C(O)c1cc(O)c2c(c1)C(=O)c1cc(O)cc(O)c1C2=O,13µM*!,-24,15µM*!,-17%,-5%
CC(C)OCCCNC(=O)CCC(=O)NNc1nc2ccccc2c2nc(-c3ccccc3)nn12,-79%,-22,?,-3%,-12%
O=C(c1ccc(CS(=O)c2cccc(Cl)c2)o1)N1CCCCCC1 (centres undefined),-8%,2,23µM*,10%,10%
CCCCN1C(Nc2ccccc2)=NC[C@@H]1Cc1ccccc1,23µM*,-15,?,-17%,-16%
CCCCCCNc1nc(NCc2ccco2)nc(OCC)n1,21µM*,-2,18µM*,-22%,-17%
O=C(COc1ccccc1F)Nc1ccc2nc(SCC(=O)N3CCCC3)sc2c1,?,·,13µM*,·,·
CCCC(=O)N(CCN(C(=O)CCC)c1ccccc1)c1ccccc1,12µM*,-21,21µM*,-7%,6%
O=[N+]([O-])c1ccc(Sc2cccc3cccnc23)cc1,?,-11,-22%,-3%,1%
Cc1noc(C)c1NC(=O)N(C)C[C@H]1OCc2cn(nn2)CCCC(=O)N([C@@H](C)CO)C[C@@H]1C,3%,4,?,0%,11%
COC(=O)c1ccccc1-n1c(C)nc(=O)c(-c2ccccc2)c1C,5%,1,0%,12%,5%
Cc1nc2c(-c3ccccc3)c(C)nn2c(C)c1CCC(=O)NCc1ccccc1,-21%,·,?,·,·
O=c1[nH]c(CN2CCN(c3ccccc3)CC2)nc2scc(-c3ccccc3)c12,13µM*,0,5.2µM*,-1%,-5%
CC(=O)NCCC(=O)Nc1cc(S(=O)(=O)N2CCCCC2)ccc1N1CCN(C)CC1,-11%,-4,-8%,8%,1%
O=C(CNCC1CCCCC1)Nc1ccc(OC(F)(F)F)cc1,-15%,-101*,-10%,-1%,-8%
Cc1ccc(C(=O)CSc2nc3ccccc3o2)cc1,2%,-54*,-5%,?,3%
O=C(c1nn(Cc2ccccc2)c(=O)c2ccccc12)N1CCN(c2ccccn2)CC1,-2%,9,?,-12%,-11%
c1ccc(N2CCN(c3nc4cc5c(cc4s3)OCCO5)CC2)cc1,?,-7,-20%,2%,6%
SMILES,TDP1 cell CPT,IL1B secr inh,TDP1 cell noCPT,HT1080 IDH1KD tx,HT1080NT lethal
Cc1nc(NC(=O)c2ccc(Cl)cc2)sc1Cc1ccc2c(c1)OCO2,4.1µM*,-7,3.7µM*,6.5µM*,10µM*
COc1cccc(NC(=O)Nc2cccs2)c1,?,5,?,1%,0%
COc1ccc(C2Nc3ccccc3C(=O)N2Cc2ccco2)cc1COc1ccc(NC(C)=O)cc1 (centres undefined),?,-7,11µM*,-24%,0%
COc1ccc(CN2CCN(Cc3ccc(C)cc3)C(CCO)C2)cc1OC (centres undefined),?,23,-10%,17%,3%
COc1ccc(N2CCN(C(=O)CCS(=O)(=O)c3ccc4c(c3)NC(=O)CO4)CC2)cc1,?,47,16µM*,-8%,1%
CCOc1ccc(N2C(=O)CC(N3CCN(c4ccc(C(=O)c5ccncc5)cc4)CC3)C2=O)cc1 (centres undefined),?,-3,21µM*,-4%,0%
O=C(/C=C/c1cccc(F)c1)NCCCn1ccnc1,-4%,18,17%,14%,11%
CN(CC(=O)Nc1ccccc1Br)C(=O)c1ccccc1OCc1ccc(F)cc1,?,-30,?,1%,-2%
COCCn1c(N)c(C(=O)OCc2ccccc2)c2nc3ccccc3nc21,-8%,8,?,-8%,-8%
CCOc1ccccc1Nc1nnc(SCC(=O)Nc2cccc(S(=O)(=O)NC3=NCCCCC3)c2)s1,23µM*,-14,18µM*,-9%,-3%
O=C(Nc1cc(Cl)cc(Cl)c1)N1CCCN(Cc2ccccc2)CC1,-14%,?,?,?,21µM*
COCCn1c(SCC(=O)N2CCCc3ccccc32)nc2ccccc2c1=O,?,?,16µM*,-8%,-4%
Cc1nc2ccccc2c(=O)n1NC(=O)c1cc(Br)ccc1Cl,13%,-1,25%,1%,1%
Cc1cc(/C=C(\C#N)C(=O)Nc2ccccc2)c(C)n1-c1ccc2c(c1)OCO2,?,?,16µM*,?,?
C[C@H]1Cn2cnc(C(=O)Nc3cccc(Cl)c3)c2C(=O)N1,?,-9,12µM*,-4%,-17%
C/C(=N\NC(N)=O)c1ccccc1Cl,9%,-5,-16%,13%,9%
Cn1c(-c2c(N)n(-c3ccccc3)c3nc4ccccc4nc23)nc2ccccc21,12µM*,0,?,-17%,-13%
CC(=O)c1cccc(NC(=O)CCc2nc3cccnc3n2Cc2cccs2)c1,?,·,-107%,·,·
CC(NCc1ccc(OCc2ccc(Cl)cc2)cc1)C(O)c1ccccc1 (centres undefined),15µM*,-103*,?,18µM*,23µM*
CC(C)(C)c1nc2ccc(NS(=O)(=O)c3ccc(F)c(F)c3F)cc2[nH]1,-6%,-21,-9%,-1%,10%
Cc1ccc(/C=[N+](\[O-])c2ccc(N(C)C)cc2)c2nsnc12,7.3µM*,-99*,16µM*,-1%,21µM*
O=[N+]([O-])c1ccc(Cl)c(S(=O)(=O)/N=C(/Sc2ccc(Br)cc2)c2ccccc2)c1,6.3µM*,·,2.8µM*,·,·
N=C1S/C(=C\c2ccc(-c3cccc(Cl)c3)o2)C(=O)N1c1nccs1,3.3µM*,-14,2.6µM*,?,-20%
CC1=C(C(=O)NCc2ccc(Cl)cc2)C2(CCCCCC2)OC1=O,?,·,-29%,·,·
O=C(Nc1ccc(S(=O)(=O)NCC2CCCO2)cc1)c1cccc(F)c1 (centres undefined),?,14,?,-3%,?
Cc1ccc(C(C)C)c(OCC(=O)Nc2cccc(NC(=O)c3ccco3)c2)c1,?,·,21µM*,·,·
